Source: PubChem BioAssay AID1159580 (chemical genetic matrix, 2015)
Among all 5,500 compounds or so, about 2,000 (36%) were called active. About 18% were inconclusive and are not listed. Cut-off read from the data, not from the text of the source: active = normalized growth mostly below about 0.91 (no sharp cut-off); inconclusive = no clear call, values can overlap the other calls; inactive = mostly above about 0.92. This is one part of the list.

Experiment: chemical genetic growth profiling, strain panel (AID 1159580);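 note: tested at 20 µM; growth read once vehicle control cultures reached saturation at 30 °C; 1 = growth at the plate median or of vehicle wells; lower values mean less growth of the strain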
Conditions: S. cerevisiae deletion strains, growth OD

Measured: normalized growth

COC(=O)[C@H](Cc1ccccc1)NC(=O)/C(=C1\OC(=O)C(c2ccccc2)=C1O)c1ccccc1
inactive: locus YHR030C, strain SLT2, active compounds read low 1.05 | locus YHR079C, strain IRE1, active compounds read low 1.06 | locus YJL095W, strain BCK1, active compounds read low 0.998 | locus YJR066W, strain TOR1, active compounds read low 0.992 | locus YLR113W, strain HOG1, active compounds read low 0.961 | locus YNL183C, strain NPR1, active compounds read low 0.98 | locus YOR231W, strain MKK1, active compounds read low 1.04 | locus YPL256C, strain CLN2, active compounds read low 1.05
